For 97 compounds, inhibition results are on record in PubChem BioAssay AID1274 (Emory University Molecular Libraries Screening Center, 2008).

As a reminder, the inhibition is the drop in the measured response relative to a control, in per cent.

The structures appear in SMILES notation. Out of some 220,000 compounds screened, about 1,100 (0.5%) were called active. The list comes from a sample in which actives are over-represented; it also holds similar structures and randomly drawn compounds. A number with no mark means an inactive call.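 Rule for the calls: active = inhibition above about 30% (limit read from the data); inactive = the rest.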

Neutrophil cytosol factor 1 (Homo sapiens), sequence (P14598 whole entry, looked up): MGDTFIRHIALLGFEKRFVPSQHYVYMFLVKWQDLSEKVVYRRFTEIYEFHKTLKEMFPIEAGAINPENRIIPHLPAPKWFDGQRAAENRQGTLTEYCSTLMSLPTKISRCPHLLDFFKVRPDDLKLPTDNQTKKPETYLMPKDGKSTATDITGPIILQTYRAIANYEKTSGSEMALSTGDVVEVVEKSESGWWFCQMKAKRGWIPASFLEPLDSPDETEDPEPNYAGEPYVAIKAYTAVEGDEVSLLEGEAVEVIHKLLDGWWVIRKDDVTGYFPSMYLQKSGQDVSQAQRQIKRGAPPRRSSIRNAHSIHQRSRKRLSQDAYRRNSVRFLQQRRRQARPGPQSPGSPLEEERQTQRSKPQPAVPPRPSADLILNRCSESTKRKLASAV

The assay concerns the target Neutrophil cytosol factor 1 (Homo sapiens) (UniProt P14598). The assay is described as follows: p47phox/p22phox peptide binding inhibitors, primary screen, biochemical, uHTS, NADPH oxidase regulatory subunit (AID 1274).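 Note: 0% = p47phox with labelled peptide and 100% = labelled peptide alone.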 Particulars: fluorescence polarization, 2 h, at 24.7 µM, active compounds read high. A general note: Fluorescence polarisation rises when a labelled molecule tumbles more slowly, as on binding a larger partner.
Turning to `Cc1ccc2c(CC(=O)NCc3cccs3)coc2c1`, the inhibition is -14.7%. The value for `NC(=O)N1CCc2ccccc21` was 3.78%. The value for `COc1ccc(N2C(=O)CNC2=S)cc1` was 41.5% (active); that for `CC1Cc2ccccc2N1C(=O)CSc1nc2ccccc2o1` (configuration not stated) was -13.1%; that for `CCOc1ccc(C(=O)NCCCN2CCCC2=O)cc1` was -1.06%.

In the case of `C=CCOc1c(Br)cc(/C=N\n2nnnc2N)cc1OC`, the inhibition was 2.05%. For `CCn1c(SCc2ccc(C)cc2)nnc1-c1nn(-c2ccccc2)ccc1=O`, the inhibition is -13%. The value for `COc1cc(C(=O)NCc2ccc3c(c2)cc(C)n3C)cc(OC)c1OC` was 1.37%; that for `O=C(Nc1ccc2c(c1)OCCO2)c1cnccn1` was 161% (active). Under `COc1cc(OC)cc(-c2nc3nc(C)c(CCC(=O)NCc4ccco4)c(C)n3n2)c1` stands -14.7%; under `Oc1c(CN2CCN(c3ccc(F)cc3)CC2)cc(Cl)c2cccnc12`, 11.9%. In the case of `COc1cccc2c1OCC(CN1CCN(C3CCCCC3)C(CCO)C1)=C2` (configuration not stated), the inhibition was -0.19%. Under `COCCn1c(SCC(=O)Nc2cc(OC)ccc2OC)nc2c(c1=O)SC(C)C2` (configuration not stated) stands -1.72%. Under `OC(CN1C2=NCCCN2c2ccccc21)c1ccc(Br)cc1` (configuration not stated) stands -5.7%; under `CSc1sc(C)cc1C1C(C#N)=C(N)N(c2cccnc2)C2=C1C(=O)CCC2` (configuration not stated), 40.6% (active). Under `COc1cc(C2C(C(=O)Nc3ccc(F)cc3)=C(C)Nc3nc(CCCO)nn32)cc(OC)c1OC` (configuration not stated) stands 8.1%; under `CC(C)NC(=S)N1CCN(C(c2ccccc2)c2ccccc2)CC1`, -3.69%; under `CCC1(C)Cc2c(sc3nc(SC)[nH]c(=O)c23)CO1` (configuration not stated), -0.95%. As for `CCOc1cc(NC(=O)c2ccco2)c(OCC)cc1NC(=O)COc1ccccc1`, the inhibition was 35.5% (active). Under `COc1ccc(COCC(O)CN2CCC(C(N)=O)CC2)cc1` (configuration not stated) stands -6.99%. On to `CCN1CCN(CCNC(=O)c2ccc(/C=C3/Sc4ccccc4N(Cc4cccc(C)c4)C3=O)cc2)CC1`, for which the inhibition was 102% (active). In the case of `CCn1c(SCC(=O)N/N=C/c2ccncc2)nc2ccccc21`, the inhibition is 3.59%.

For the compound `Cc1ccnc(NS(=O)(=O)c2ccc(NC(=O)c3ccc(S(=O)(=O)N4CCOCC4)cc3)cc2)n1`, the inhibition was -8.81%.

For the compound `Cc1ccc2nc(-c3cccc(Br)c3)cc(C(=O)Nn3cnnc3)c2c1`, the inhibition is -7.35%.

Regarding `CCOc1cc(NC(=S)NCCCOC)c(OCC)cc1NC(=O)c1ccco1`, the inhibition was -10.9%. As for `Cc1ccnc(Nc2nc3ccccc3s2)n1`, the inhibition was -4.23%. `O=C(NN1C(=O)C2C(C1=O)C1C=CC2C12CC2)c1ccccc1Cl` (configuration not stated): the inhibition was 43.4% (active). Under `CCNC(=O)COC(=O)CCNC(=O)c1cccc(C)c1` stands -7.35%; under `Oc1ccc(N=Cc2c(O)ccc3ccccc23)cc1`, -7.4%. The value for `CC(Oc1ccc(-c2ccccc2)c(F)c1)c1ccn(S(=O)(=O)c2cccc3ccccc23)n1` (configuration not stated) was 30.5% (active).

`Cc1cc(N2C(=O)C(=O)/C(=C(/O)c3ccc(Cl)cc3)C2c2cccc(Br)c2)no1` (configuration not stated): the inhibition was -12.5%. The value for `Cc1ccc(C)c(-n2ccnc2SCC(N)=O)c1` was -6.63%. Under `CCC(=O)Nc1cccc(NC(=O)CSc2nnc(-c3ccc(NS(C)(=O)=O)cc3)n2C)c1` stands -16.1%.

Regarding `Cc1cc(C)c2nc(-c3ccco3)cc(C(=O)O)c2c1`, the inhibition is -9.96%. The value for `COc1ccc2oc(-c3cccc(NC(=O)CSc4ccc(Cl)cc4)c3)nc2c1` was 152% (active). `CCOC(=O)c1cnc2[nH]c3ccccc3n2c1=O`: the inhibition was 0.2%.

As to `O=[N+]([O-])C(=c1ccc2c(c1)N1C3=C(CCCC3)CC3CCCCC31N=2)[N+](=O)[O-]` (configuration not stated), the inhibition is 32.3% (active). On to `CN1CCC(=NNC(=O)CN(c2cccc(Cl)c2)S(C)(=O)=O)CC1`, for which the inhibition is 6.83%. Under `O=C(NN1C(=O)C2CCCCC2C1=O)c1ccco1` (configuration not stated) stands 8.97%; under `Cc1cccc(C)c1NC(=O)C1(N(C(=O)c2ccccn2)c2ccc(O)cc2)CCCCC1`, -4.76%; under `Cc1cc(C)c2nc3nc(C)cc(C)c3c(N)c2c1`, 35.3% (active). Under `Cn1c(C(=O)O)ccc1S(=O)(=O)N(Cc1ccccc1)Cc1ccccc1` stands 0.4%. Under `O=c1[nH]n2c(=O)c3c([nH]c2c1N=Nc1ccccc1)CCC3` stands 5.2%. For the compound `CCNC(=S)N1CCC(c2nc3cc(C)c(C)cc3[nH]2)CC1`, the inhibition is -2.83%. In the case of `O=C1N/C(=C/c2cccs2)C(=O)N1Cc1ccc(F)cc1`, the inhibition is -8.47%. In the case of `COc1ccc2oc(N)c(C=O)c(=O)c2c1`, the inhibition was -6.85%. `COC(=O)Cc1c(O)ccn(Cc2cccc(C(F)(F)F)c2)c1=O`: the inhibition is -10.6%. Under `CN1CCN(CCCCOc2ccccc2-c2ccccc2)CC1` stands -0.29%; under `COc1ccccc1CC(=O)Nc1ccc(F)cc1F`, 6.55%. In the case of `CN1/C(=C\C=C2\N=C(c3ccc(F)cc3)OC2=O)C(C)(C)c2ccccc21`, the inhibition was 149% (active). `CCOC(=O)C1CCN(C(=O)c2oc3ccc(S(=O)(=O)N4CCCCCC4)cc3c2C)CC1`: the inhibition was -9.11%. Turning to `O=C(Nc1cccc(NC(=O)c2ccco2)c1)c1cnccn1`, the inhibition is -22.1%.

As for `Cc1ccc2[nH]c3c(=O)n(Cc4ccccn4)cnc3c2c1`, the inhibition was -18.3%. Under `COc1ccccc1P(=O)(c1ccccc1)c1ccccc1NC(C)=O` (configuration not stated) stands 7.25%; under `CCCCN=C1C([N+](=O)[O-])=CC=C2C1=NC1(CCCCC1)N2O`, 103% (active).

As to `Cc1ccc(Cc2c(C)nc3nc(SCC(=O)NCCN4CCOCC4)nn3c2C)cc1`, the inhibition is 2.55%. Under `CCc1ccccc1NC(=O)CSc1nnc(CCNC(=O)OC(C)(C)C)o1` stands -6.69%; under `COc1ccc(N2CC(C)Cn3c2nc2c3c(=O)n(Cc3ccccc3F)c(=O)n2C)c(OC)c1` (configuration not stated), 58.5% (active).

For the compound `COc1ccc(CNC(=O)CCC(=O)Nc2nnc(C(C)C)s2)cc1`, the inhibition was -6.23%. Under `CC1CN(S(=O)(=O)c2ccc(C(=O)Nc3sccc3C(N)=O)cc2)CC(C)O1` (configuration not stated) stands -4.8%; under `CCOC(=O)C1(S(=O)(=O)c2ccccc2)CCN(Cc2ccccc2)CC1`, -0.94%; under `O=c1[nH]c2cccnc2n1-c1ccc([N+](=O)[O-])cc1`, 3.76%. In the case of `CC(CNS(=O)(=O)c1ccc(Br)cc1)CN(C)C` (configuration not stated), the inhibition is 92% (active). Under `COCCOC(=O)C1=C(C)Nc2nc(C)nn2C1c1ccccc1` (configuration not stated) stands -2.35%. Under `O=[N+]([O-])c1ccc2c(c1)C(O)n1nc(-c3ccccc3)nc1S2` (configuration not stated) stands -0.84%; under `O=C1NC[C@@H](Cc2ccc(O)cc2)N(CCc2cccc(F)c2)C1=O`, -6.81%. Regarding `COc1ccc(C(=O)N(Cc2ccc(N(C)C)cc2)C2CCS(=O)(=O)C2)cc1` (configuration not stated), the inhibition was -10.9%. Under `CCN(C(=O)COC(=O)/C=C/c1nc2ccccc2s1)C1CCS(=O)(=O)C1` (configuration not stated) stands -4.73%.

In the case of `O=C(Nc1ccc(Br)cn1)C1CCN(S(=O)(=O)c2cccs2)CC1`, the inhibition was -5.24%. As to `Cn1c(=O)c([N+](=O)[O-])c(Oc2ccccc2)c2ccccc21`, the inhibition was 0.11%. Consider `OC(CNCc1ccc2c(c1)OCO2)COc1ccccc1` (configuration not stated), for which the inhibition is -9.52%. The value for `COC(=O)[C@H](Cc1ccccc1)NC(=O)Nc1ccc(OC)cc1` was -13.5%.

Take `COCCN1C(=O)N[C@@H](CCc2ccccc2)[C@H](C(C)=O)[C@H]1C`: the inhibition is -14.3%. As for `O=C(Nc1ccc(S(=O)(=O)Nc2ncccn2)cc1)c1cncc(Br)c1`, the inhibition is -1.88%. On to `C=CCN1C=C2C(=O)C(C)(OC(=O)CCc3ccccc3)C(=O)C=C2C=C1c1ccc(C#N)cc1` (configuration not stated), for which the inhibition is -11.9%. The value for `CC1(C)CC(N2CCN(C(c3ccccc3)c3ccccc3)CC2)=CC(=[N+]2CCCCC2)C1` was 30.8% (active); that for `CCCN(c1ccc(C)cc1)c1nc(=O)c2cccnc2s1` was 3.57%.

For the compound `CCOc1ccc2nc(C(=O)N3CCCC(C)C3)sc2c1` (configuration not stated), the inhibition is -1.85%.

For the compound `OC(CNCC1CCCO1)Cn1c2ccc(Br)cc2c2cc(Br)ccc21` (configuration not stated), the inhibition was 64% (active).

With `Cc1cc(-c2nc(C)c(-c3nnc(SCC(=O)Nc4ccccc4)n3C)s2)no1`, the inhibition was -5.21%. Turning to `CCn1cc(C(=O)NCCCN2CCCCCC2)c(=O)c2cc(S(=O)(=O)N3CCc4ccccc4C3)ccc21`, the inhibition is -1.11%. The value for `CCNC(=O)CN(c1ccc(C)cc1)S(=O)(=O)c1ccc(SC)cc1` was -7.61%; that for `O=C(c1cnn2ccccc12)N1CCc2ccccc21` was -1.85%. As for `Cc1c(C)c(C)c2[nH]c(=S)[nH]c2c1C`, the inhibition was -7.18%. Under `O=C(O)COc1ccc(-c2nccc(-c3cccs3)n2)cc1` stands -0.51%. Take `S=c1[nH]nc(NCCc2ccccc2)s1`: the inhibition is 35.4% (active). The value for `COc1ccc(-c2csc(-c3cccs3)n2)cc1OC` was -15.5%; that for `NNc1nc2c(Cl)cccc2s1` was -5.57%; that for `Cc1nnc(NC(=O)CSc2nccn2-c2cccc(C)c2C)s1` was -2.14%. The value for `Oc1ccc(CNc2ccccc2O)cc1` was 72.8% (active); that for `Oc1ccc(N=Nc2nccs2)c(O)c1` was -48.9%; that for `COc1ccc(Cl)cc1C(=O)NCc1cn(C)nc1C` was -8.12%.

`COc1ccc(/C=N/n2nnnc2N)cc1OC`: the inhibition was 31.6% (active).

In the case of `O=C(NCc1cc(C(F)(F)F)cc(C(F)(F)F)c1)C1CC(c2cccc(F)c2)=NO1` (configuration not stated), the inhibition was -5.46%. On to `Cc1nc(C)c(-c2csc(NCCc3ccccc3)n2)s1`, for which the inhibition was -1.49%. Consider `CCc1ccc(C2C(C#N)=C(N)N(N(C)C)C3=C2C(=O)CCC3)s1` (configuration not stated), for which the inhibition is -16.9%. The value for `Cc1nc2nc(SCC(=O)NCc3ccco3)nn2c(C)c1Cc1ccccc1` was 39.5% (active).
